Results published in PubChem BioAssay AID720513 (Broad Institute, 2013).
The campaign covered roughly 2,100 compounds. About 480 (23%) were called active. Roughly 5% stayed inconclusive and do not appear here.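 Rule for the calls: active = fitted curve reaches 40% activation at or below the top valid concentration, in every replicate test; inconclusive = replicate tests disagree on the call; inactive = the rest, including activity in the opposite direction.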 Only a sample is shown. Measured potencies and affinities stand elsewhere.

Experiment: PGC1a acetylation increase, cellular AlphaLISA – cell-based, cherry-picked samples, set 6, dose response (AID 720513);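 note: cells made to overexpress flag tagged PGC1a plus GCN5 acetyltransferase by viral infection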
Settings: U2OS PGC1a acetylation AlphaLISA, overnight, 0 = neutral, -100 = inhibitor control; series mostly up to 19.5 µM; activation (acetylation increase): at the top concentration

Activation (acetylation increase), inactive:
O=C(NNS(=O)(=O)c1ccc(F)cc1)c1ccc(S(=O)(=O)N2CCCCC2)cc1 13%, N#CC1(NC(=O)Cn2ncc(Cl)c(Cl)c2=O)CCCCC1 -74.9%, C#CCN(C[C@@H]1[C@@H](OC(=O)NCCCCCC)[C@@H](OC(=O)NCCCCCC)Cn2c(=O)ccc(=O)n21)S(=O)(=O)c1ccc(C)cc1 -98.2%, CO[C@H]1CN(C)C(=O)c2ccc(NS(=O)(=O)c3ccccc3)cc2OC[C@H](C)N(C(=O)NC(C)C)C[C@@H]1C 3.86% [at 21 µM], CCN(CC)c1ccc(S(=O)(=O)N2CCOCC2)cc1NC(=O)Cn1nc(C)c([N+](=O)[O-])c1C -32.7%, O=C(Nc1cc(S(=O)(=O)N2CCOCC2)ccc1Cl)c1cc([N+](=O)[O-])ccc1Cl -92.3%, O=C(Cn1cc(C(F)(F)F)ccc1=O)Nc1cc(S(=O)(=O)N2CCOCC2)ccc1Cl 6.03%, CCN(CC)S(=O)(=O)c1ccc(C(=O)Nc2cc(S(=O)(=O)N3CCOCC3)ccc2O)cc1 19.8%, Cc1nn(CCCC(=O)O)c(C)c1[N+](=O)[O-] -1.68%, CCC(=O)NC1(Cc2ccc(O)cc2)CCCCC1 6.88%, COCCNC(=O)CN(C(=O)CCC(=O)Nc1ccccn1)c1ccc(OC)cc1 -17.2%, CCN(CC)CCNc1ccc(C)c2sc3ccc(O)cc3c(=O)c12 12.6% [at 5 µM], Cc1cccc(CCN(CC(=O)NC(C)(C)C)C(=O)c2csnn2)c1 -48.8%, Cc1ccc(S(=O)(=O)N(C)C[C@@H]2Oc3cc(C#Cc4ccncc4)ccc3S(=O)(=O)N([C@H](C)CO)C[C@H]2C)cc1 -91.5%, COc1ccc(S(=O)(=O)N(C)C[C@@H]2Oc3cc(C#CC4CC4)ccc3S(=O)(=O)N([C@H](C)CO)C[C@H]2C)cc1 18.8%, Cc1ccc(S(=O)(=O)N(C)C[C@H]2Oc3cc(C#Cc4ccncc4)ccc3S(=O)(=O)N([C@H](C)CO)C[C@H]2C)cc1 -84%, Cc1ccc(S(=O)(=O)N(C)C[C@@H]2Oc3cc(C#Cc4ccncc4)ccc3S(=O)(=O)N([C@@H](C)CO)C[C@H]2C)cc1 -83.9%, C[C@@H]1CN([C@@H](C)CO)S(=O)(=O)c2ccc(C3=CCCCC3)cc2O[C@H]1CN(C)C 13%, C[C@H]1CN([C@@H](C)CO)S(=O)(=O)c2ccc(C3=CCCC3)cc2O[C@@H]1CN(C)C 28.7%, COc1ccc(S(=O)(=O)N(Cc2cc3ccc(OC)cc3[nH]c2=O)CC2COCCO2)cc1 (configuration not stated) 4.54%, Cn1c2c(c(=O)n(C)c1=O)C(c1cccc(F)c1)C(C#N)=C(N)O2 (configuration not stated) 20.1%, Cc1ccc(S(=O)(=O)N(C)C[C@H]2Oc3ccc(NC(=O)CCC(F)(F)F)cc3C(=O)N([C@H](C)CO)C[C@@H]2C)cc1 12.5%, CCOC(=O)c1ccc(N2C(=O)CC(N3CCC(O)(c4ccc(Br)cc4)CC3)C2=O)cc1 (configuration not stated) 25.2% [at 10 µM], Cn1ncc2c(O/N=C(\N)c3ccc(C(F)(F)F)cc3)ncnc21 -61.7%, CCOC(=O)CSc1nc2cc3c(cc2cc1C#N)OCCO3 6.89%, CC(C)OC(=O)CSc1nc2cccnc2n1-c1ccc(F)cc1 -7.32%, O=C(/C=C/c1ccc(F)cc1)NNC(=O)CCN1CCN(Cc2ccccc2)CC1 4.09%, Cc1[nH]c(=O)c(C(=O)/C=C/c2ccccc2)c2c1CCCC2 -103%, CC(=O)N1CCN(C(C)=O)C1c1ccccc1 -5.86%, O=S(=O)(Nc1ccccn1)c1ccc(-n2cccn2)cc1 9.09%, CC1CCN(C(=O)COC(=O)c2ccc(Br)o2)CC1 35.8%, COc1ccc(OC)c(CNS(=O)(=O)c2cc(-c3cc(C)no3)ccc2OC)c1 40.3%, CCOc1ccc(S(=O)(=O)N(C)c2ccc(OCC(=O)N3c4ccc(C)cc4C4CN(C)CCC43)cc2)cc1 (configuration not stated) -9.14%, CN(C[C@H]1N[C@@H](CO)[C@@H]1c1ccc(C2=CCCC2)cc1)C(=O)c1ccc(F)cc1 -85.2%, CN1OC[C@@H]2CN(S(=O)(=O)c3cccc4ccccc34)[C@H](c3ccc(N4CCCCC4)cc3)C[C@@H]21 30.2%, Cc1cc(C)nc(N2CCC(C(=O)NCc3ccco3)CC2)n1 10.2%, CC(C)CC(OC(=O)c1cccs1)C(=O)NCc1ccco1 (configuration not stated) 12.3%, Cc1ccc(C)n1-c1ccc(-c2nnco2)cc1 5.89%, COc1ccc2c3c(n(C)c2c1)[C@H](CO)NCC31CCN(Cc2cc(-c3ccccc3)on2)CC1 -102%, COc1ccc2c3c([nH]c2c1)[C@@H](CO)N(C(=O)c1ccccc1)CC31CCN(S(=O)(=O)c2cccs2)CC1 -4.29%, CCN(CC)Cc1c(O)ccc2c([N+](=O)[O-])c(C)n(-c3ccc(OC)cc3)c12 -12.3%, CCOC(=O)CN1C(=O)C(Sc2n[nH]c(-c3ccc(C)cc3)n2)CCc2ccccc21 (configuration not stated) 3.64%, O=C1c2ccc(-c3ccc4c(c3)C(=O)N(CCCO)C4=O)cc2C(=O)N1CCCO 17.2%, CNC[C@H]1Oc2ncc(C#CC3CCCCC3)cc2C(=O)N([C@H](C)CO)C[C@H]1C 10.7%, O=C(Cn1cnc2c(nnn2Cc2ccc(Cl)cc2)c1=O)c1ccccc1 -24.2%, COc1cccc(OCc2nnc(SCC(=O)OCc3ccccc3)o2)c1 26.1%, COc1ccc(CN(C)C[C@@H]2Oc3ccc(NS(=O)(=O)c4c(C)noc4C)cc3C(=O)N([C@H](C)CO)C[C@H]2C)cc1 11.3% [at 21 µM], Cc1cc(C)cc(N(CC(=O)Nc2c(C)n(C)n(-c3ccccc3)c2=O)S(C)(=O)=O)c1 -1.04%, C[C@@H]1CN([C@H](C)CO)C(=O)CCCn2nncc2CO[C@H]1CN(C)S(=O)(=O)c1cn(C)cn1 -7.5%, CN(Cc1ccccc1)C(=O)c1ccc2c(c1)NC(=O)C(N1CCOCC1)S2 (configuration not stated) -37.4%, CCCOc1ccccc1C1C(C(=O)OC)=CN(C(C)C)C=C1C(=O)OC 8.53%, CN(c1cccc(NS(=O)(=O)c2cccs2)c1)S(C)(=O)=O 30.2%, CC(=O)c1ccccc1-c1csc2ncnc(Sc3nnnn3C)c12 16.2% [at 10 µM], CCn1c(CNc2ccc(C)cc2)nnc1SCC(N)=O 4.47%, Cc1[nH]nc2ncc(C(=O)c3ccccc3O)cc12 -21.6%, Cn1c(SCc2ccon2)nc2ccccc2c1=O -6.71%, CNC[C@@H]1OCCCC[C@H](C)Oc2ccc(NS(=O)(=O)c3cccs3)cc2C(=O)N([C@H](C)CO)C[C@@H]1C 0.588%
